Data on 31 compounds can be found in PubChem BioAssay (NCATS).

The test system of assay [1] is astro (control astrocytes). The experiment in a line: Drug repurposing screens with cells derived from glioblastoma tumor samples (AID 1345199). For activity, negative = cell killing: % is set by controls: 0 for no effect and ±100 for the full control effect. Note: nearly all actives have a fitted effect of over 40% in size. Note: potency is the fitted concentration of half-maximal effect. Particulars: viability, ATP luminescence, 48 h; series mostly up to 45.9 µM. Summed up:
(§1)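 Primary testing used CD133+ neurospheres from four GBM patients, seven concentrations, 48 h exposure and ATP-based viability; confirmation added three slower-growing patient lines.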

Test in assay [2]: as above
As to conditions: GBM patient neurospheres viability, ATP luminescence, 48 h. Summed up:
as §1

Assay [3] concerns the target Nuclear receptor subfamily 1 group I member 2 (Rattus norvegicus) (UniProt Q9R1A7). Put plainly: qHTS assay for small molecule activators of the rat pregnane X receptor (rPXR) signaling pathway (AID 651751; call rule not given here; note: 0% is about no effect). Particulars: rPXR reporter cells, luciferase (One-Glo), 24 h. In general terms: Quantitative high-throughput screening tests each substance at several concentrations.

Assay [4] in a line: qHTS assay for small molecule activators of the human pregnane X receptor (PXR) signaling pathway (AID 720659; call rule not given here; note: 0% is about no effect).
Assay [5] is described as follows: qHTS assay to identify inhibitors of the type 1 interferon - major histocompatibility complex class I in skeletal muscle: Counter screen cell viability and HiBit confirmation (AID 1347412). For activity change, negative = inhibition: % is set by controls: 0 for no effect and ±100 for the full control effect. For all read-outs here: nearly all actives have a fitted effect of over 60% in size. Note: potency is the fitted concentration of half-maximal effect. Particulars: iHSKM muscle cells + IFN-b, HiBiT or CellTiter-Glo, 24 h; for activity change, negative = inhibition: at 45.9 µM (top of the series). The method, boiled down: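 CRISPR HLA-B*08:01-HiBit immortalized human myoblasts (C25cl48) stimulated with 4 ng/ml IFN-beta and compounds (12-point 1:3, top 46 uM final) for 24 h at 37 C. Duplicate plates read by HiBit lytic luminescence or CellTiter Glo ATP.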

Assay [6] has as its system JEG-3. Put plainly: Primary qHTS to identify gynecologic anti-cancer compounds using libraries of approved drugs and bioactive compounds (AID 1345084). Note: nearly all actives have a fitted effect of over 55% in size. Note: potency is the fitted concentration of half-maximal effect. As to conditions: Gynecologic cancer cell panel viability, ATPlite luminescence, 48 h; series mostly up to 57.5 µM. Summed up:
(§2)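 Cells, 1,000 per well, were allowed to settle for 16 h at 37 C before compound addition. Five concentrations were tested for 48 h, and viability was read by ATPlite luminescence after 15 min at room temperature.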

For assay [7], the system named is OV90. Described as above. Particulars: Gynecologic cancer cell panel viability, ATPlite luminescence, 48 h; series mostly up to 57.5 µM. Summed up:
as §2
(In general: In ATP-based viability assays light output follows the ATP content of the culture.)

In assay [8] the test system is PA-1. Described as above. As to conditions: Gynecologic cancer cell panel viability, ATPlite luminescence, 48 h; series mostly up to 57.5 µM. The method, boiled down: as §2
The mark [9] stands for this setting: at 45.9 µM (top of the series), tumour line B.
Setting [10] is: at 45.9 µM (top of the series), tumour line D.
[11] abbreviates: at 46 µM (top of the series), tumour line A.
The mark [12] stands for this setting: at 46.1 µM (top of the series), tumour line C.

“And” between values parts separate entries of the source, which are not always exact repeats. Equal values may be shown once. A number with no mark means an inactive call. Results filed as inconclusive are left out. Some structures have more than one record in an assay (separate samples or runs), and their calls can disagree. The source made the active and inactive calls. Unless noted, calls come from the whole dose curve; as a rule, active = well fitted curve in the direction sought with a large enough effect; inconclusive = small, poorly fitted or top-dose-only effect, or another doubt; inactive = no such curve, though single readings can be large; an effect the other way counts as inactive or inconclusive.

Sequence of Nuclear receptor subfamily 1 group I member 2 (Rattus norvegicus) (Q9R1A7 whole entry, looked up): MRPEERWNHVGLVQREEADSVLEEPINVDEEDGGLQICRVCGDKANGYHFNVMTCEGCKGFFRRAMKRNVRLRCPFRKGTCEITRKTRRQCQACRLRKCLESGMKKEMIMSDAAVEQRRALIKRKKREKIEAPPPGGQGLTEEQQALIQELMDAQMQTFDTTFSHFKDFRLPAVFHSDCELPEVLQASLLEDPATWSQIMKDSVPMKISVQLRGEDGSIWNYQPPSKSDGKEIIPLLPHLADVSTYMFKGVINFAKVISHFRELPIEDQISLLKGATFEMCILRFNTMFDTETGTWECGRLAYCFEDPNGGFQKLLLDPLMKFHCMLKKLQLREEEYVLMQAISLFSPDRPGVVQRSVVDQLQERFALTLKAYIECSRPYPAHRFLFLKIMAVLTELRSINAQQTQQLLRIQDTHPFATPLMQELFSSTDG

For the compound `CO[C@H]1C[C@@H]2CC[C@@H](C)[C@@](O)(O2)C(=O)C(=O)N2CCCC[C@H]2C(=O)O[C@H]([C@H](C)C[C@@H]2CC[C@@H](O)[C@H](OC)C2)CC(=O)[C@H](C)C=C(C)[C@@H](O)[C@@H](OC)C(=O)[C@H](C)C[C@H](C)/C=C/C=CC=C1C`, the Potency in assay [1] is 35.5 µM (active).
Take `O=C(O)/C=C/C(O)c1ccc(Cl)cc1` (stereo unspecified): the activity, negative = cell killing in assay [2] (setting [9]) was 1.63%; in assay [2] (setting [10]) it was 7.64%; in assay [2] (setting [11]), -31.6%; in assay [2] (setting [12]) it was 1.95%.
Regarding `CCCCCC[C@@H](O)C/C=C\CCCCCCCC(=O)O`, the activity, negative = cell killing in assay [2] (setting [10]) was -4.78% and -10.9%; in assay [2] (setting [11]), -28%; in assay [2] (setting [12]) it was -19.3% and -4.11%. Moreover, the Potency in assay [2] (tumour line A) was 20 µM (active). Moreover, the Potency result in assay [1] is “inactive”.
As for `CN(C)CCC(c1ccc(Cl)cc1)c1ccccn1` (stereo unspecified), the max response in assay [3] was 3.17%. Further, in assay [4], the compound was called inactive.
As for `N#C/C(=C\c1ccc(-c2cc(Cl)ccc2Cl)o1)C(=O)Nc1cccc2ncccc12`, the activity change, negative = inhibition in assay [5] (Viability) was -18.8%.
Consider `O=C(O)[C@H](O)[C@@H](O)[C@H](O)[C@H](O)CO`, for which the activity, negative = cell killing in assay [2] (setting [9]) was -3.35% and -2.21%; in assay [2] (setting [10]), -11.3% and 8.58%; in assay [2] (setting [11]), -25.5% and -7.46%; in assay [2] (setting [12]), 0.0662% and -1.71%. Moreover, the Potency result in assay [1] was “inactive”. For the same compound, in assay [4], the result was inactive.
On to `C=CC(N)CCC(=O)O` (stereo unspecified), for which the activity, negative = cell killing in assay [2] (setting [9]) was -2.82%; in assay [2] (setting [10]), -18.8%; in assay [2] (setting [11]) it was -11.6%; in assay [2] (setting [12]), -7.65%. In assay [1], the Potency entry is “inactive”.
`O=C(O)COc1ccc(C(=O)c2cccs2)c(Cl)c1Cl`: the activity, negative = cell killing in assay [2] (setting [9]) was -12.4% and -10%; in assay [2] (setting [10]) it was -10.2% and 1.54%; in assay [2] (setting [11]), -22.1% and -29.6%; in assay [2] (setting [12]), -20.3% and -8.25%. Besides, the Potency result in assay [1] was “inactive”.
As to `CCOC(=O)C1=C(C)NC(C)=C(C(=O)OCC)C1c1c(F)c(F)c(F)c(F)c1F`, the activity change, negative = inhibition in assay [5] (HiBiT) was -2.44%; in assay [5] (Viability), 9.02%.
With `C[S+](CC[C@H](N)C(=O)O)C[C@H]1O[C@@H](n2cnc3c(N)ncnc32)[C@H](O)[C@@H]1O` (stereo partly specified), the activity, negative = cell killing in assay [2] (setting [9]) was 4.03% and -13.3%; in assay [2] (setting [10]) it was -4.97% and -8.65%; in assay [2] (setting [12]), -29.2% and -23.1%. Moreover, the Potency in assay [2] (tumour line A) is 7.08 µM (active).
For the compound `N=c1ccn2c(n1)O[C@H]1[C@H](O)[C@@H](CO)O[C@H]12`, the activity, negative = cell killing in assay [2] (setting [10]) was -31.3%; in assay [2] (setting [12]) it was -5.87%.
For `CC(C)(C)c1ccc(S(=O)(=O)/C=C/C#N)cc1`, the Potency in assay [5] (HiBiT) is 2.79 µM (active); in assay [5] (Viability) it was 11.1 µM (active).
As for `O=C(Nc1ccncc1)c1cc([N+](=O)[O-])ccc1Cl`, in assay [5] (HiBiT), the Potency is 15.7 µM (active). Further, the activity change, negative = inhibition in assay [5] (Viability) was -27.4%.
Turning to `C[N+](C)(C)CCOP(=O)(O)OP(=O)([O-])OC[C@H]1O[C@@H](n2ccc(N)nc2=O)[C@H](O)[C@@H]1O`, the activity, negative = cell killing in assay [2] (setting [9]) was -6.25% and -7.43%; in assay [2] (setting [10]) it was -2.69% and -5.13%; in assay [2] (setting [11]), -13.9%; in assay [2] (setting [12]) it was -5.84% and 8.06%.
As to `COc1cc(/C=C/C(=O)CC(=O)/C=C/c2ccc(O)c(OC)c2)ccc1O`, the activity, negative = cell killing is -25.8% in assay [2] (setting [9]), -25.7% in assay [2] (setting [10]) and -20.1% in assay [2] (setting [12]). The Potency in assay [2] (tumour line A) was 12.6 µM (active).
As for `CCN(CC)CCCCNc1ncc2cc(-c3c(Cl)cccc3Cl)c(NC(=O)NC(C)(C)C)nc2n1`, the Potency result in assay [6] is “inactive”. In addition, the results for the Potency in assay [7] and in assay [8] were 7.94 µM (active) and 0.631 µM (active), respectively.
For the compound `O=C1C(SCCO)=C(SCCO)C(=O)c2ccccc21`, the Potency is 2.79 µM (active) in assay [5] (HiBiT) and 4.97 µM (active) in assay [5] (Viability).
On to `Cc1ccc(S(=O)(=O)/C=C/C#N)cc1`, for which the figures for the Potency in assay [5] (HiBiT) and in assay [5] (Viability) were 5.57 µM (active) and 17.6 µM (active), respectively.
As for `CN1CCC[C@H]1c1cccnc1`, the max response in assay [3] is 4.53% and 0.248%. For the same compound, the result in assay [4] was inactive.
In the case of `CC(=O)[C@]1(O)Cc2c(O)c3c(c(O)c2[C@@H](O[C@H]2C[C@H](N)[C@H](O)[C@H](C)O2)C1)C(=O)c1c(O)cccc1C3=O`, the Potency in assay [1] is 501 nM (active) and 562 nM (active).
Consider `CC[C@H]1OC(=O)[C@H](C)[C@@H](O[C@H]2C[C@@](C)(OC)[C@@H](O)[C@H](C)O2)[C@H](C)[C@@H](O[C@@H]2O[C@H](C)C[C@H](N(C)C)[C@H]2O)[C@](C)(O)C[C@@H](C)C(=O)[C@H](C)[C@@H](O)[C@]1(C)O`, for which the activity, negative = cell killing in assay [2] (setting [9]) is -22.6% and -12%; in assay [2] (setting [10]), -9.85% and -27.5%; in assay [2] (setting [12]), -1.15% and -24.2%.
On to `CC(C)Cc1ccc([C@H](C)C(=O)O)cc1`, for which the activity, negative = cell killing in assay [2] (setting [9]) is 4.71%; in assay [2] (setting [10]), 0.88%; in assay [2] (setting [11]), -14%; in assay [2] (setting [12]) it was 8.55%. Besides, in assay [1], the Potency result was “inactive”.
Regarding `O=C(Nc1ccccc1)c1cc([N+](=O)[O-])ccc1Cl`, in assay [3], the max response is -1.59%.
For the compound `CC[C@H]1OC(=O)[C@H](C)C(=O)[C@H](C)[C@@H](O[C@@H]2O[C@H](C)C[C@H](N(C)C)[C@H]2O)[C@](C)(OC)C[C@@H](C)C(=O)[C@H](C)[C@H]2N(CCCCn3cnc(-c4cccnc4)c3)C(=O)O[C@]12C`, the activity, negative = cell killing in assay [2] (setting [9]) was -5.03%; in assay [2] (setting [10]), 5.49%; in assay [2] (setting [11]), -23.7%; in assay [2] (setting [12]) it was 5.5%. For the same compound, the Potency result in assay [1] was “inactive”.
In the case of `CN1[C@@H](CC(=O)c2ccccc2)CCC[C@H]1C[C@H](O)c1ccccc1`, the values for the activity, negative = cell killing in assay [2] (setting [9]), in assay [2] (setting [10]) and in assay [2] (setting [12]) were -7.77%, -23.7% and 11.9%, respectively. Besides, the Potency in assay [2] (tumour line A) is 10 µM (active). Moreover, the Potency entry in assay [1] is “inactive”.
As to `C=CCN1C(=O)C(CC(C)C)NC1=S` (stereo unspecified), the activity, negative = cell killing in assay [2] (setting [9]) is -28.5% and -13.5%; in assay [2] (setting [10]), -8.69% and -21.9%; in assay [2] (setting [11]), -6.38% and -35.5%; in assay [2] (setting [12]) it was -6.48% and -20.2%. Besides, the Potency entry in assay [1] was “inactive”.
In the case of `COc1ccc(/C=C2\COc3ccc(C)cc3C2=O)cc1O`, the Potency in assay [5] (HiBiT) is 14 µM (active). Also, the activity change, negative = inhibition in assay [5] (Viability) is -21.6%.
Consider `O=C(NOCC1CC1)c1cc(Br)c(F)c(F)c1Nc1ccc(I)cc1Cl`, for which, in assay [5] (Viability), the activity change, negative = inhibition was -18.5%.
In the case of `CCOC(=O)N1CCN(/[N+]([O-])=N/Oc2ccc([N+](=O)[O-])cc2[N+](=O)[O-])CC1`, in assay [5] (HiBiT), the Potency was 6.25 µM (active). In addition, in assay [5] (Viability), the activity change, negative = inhibition is 17.2%.
As for `O=S(=O)(c1cccc2c(I)cccc12)N1CCCNCC1`, the results for the activity change, negative = inhibition in assay [5] (HiBiT) and in assay [5] (Viability) were -4.28% and -12.4%, respectively.
Turning to `CC(C)NCC(O)COc1cccc2ccccc12` (stereo unspecified), the max response in assay [3] was 2% and 7.81%.
